Compounds with a hit are over-represented: about 1.2% of the library has one in this group of screens.
RGS7-Gao reg: regulators of human RGS7-Galphao interaction | P09471 | Multiplexed bead flow cytometry, RGS7-Galphao binding; actives lie on both sides | binding response (% of control), % at 10 µM | 220,000 compounds, 0.35% hits | AID 1439; in the data active = binding response below about 49% or above about 150%; inconclusive = no clear call, values can overlap the other calls; inactive = in between;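 note: fluorescent Galphao held in activated GDP-AlF4 state binding bead-coupled RGS7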
Target sequence (P09471 whole entry, looked up): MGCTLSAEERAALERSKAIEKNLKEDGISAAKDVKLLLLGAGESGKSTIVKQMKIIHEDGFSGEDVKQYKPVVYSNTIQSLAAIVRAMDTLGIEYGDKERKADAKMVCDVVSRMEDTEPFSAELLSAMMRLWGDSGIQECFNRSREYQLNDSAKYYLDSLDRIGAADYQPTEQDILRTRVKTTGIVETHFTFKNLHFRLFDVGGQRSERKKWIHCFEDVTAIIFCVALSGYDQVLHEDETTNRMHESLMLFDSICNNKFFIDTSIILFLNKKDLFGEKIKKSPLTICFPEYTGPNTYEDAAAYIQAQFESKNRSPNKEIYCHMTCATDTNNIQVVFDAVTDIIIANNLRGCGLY
GSH fluor: GSH bead compound fluorescence profile; GSH beads flow cytometry, compound fluorescence 488/530 nm; hits give high values; fluorescence (KMESF) at 10 µM; 190,000 compounds, 0.25% hits; AID 1776; in the data active = fluorescence above about 89;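 note: glutathione beads carrying GST-tagged Bcl family fusion proteins plus one bare bead set; values are compound well signal with DMSO vehicle wells as background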
RGS8-Gao reg: human RGS8-Galphao interaction regulation. P09471. multiplexed bead flow cytometry, RGS8-Galphao binding; actives lie on both sides. response (percent of control binding), % at 10 µM. 220,000 compounds, 0.34% hits. AID 1423; in the data active = response below about 60% or above about 140%; inactive = in between;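 note: Galphao activated as the GDP aluminium fluoride complex binding bead-coupled RGS8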
Avidin bead fluor: avidin bead compound fluorescence profile; Avidin beads, compound fluorescence 488/530 nm, flow cytometry; hits give high values; fluorescence (KMESF) at 10 µM; 220,000 compounds, 0.38% hits; in the data active = fluorescence above about 47
RGS16-Gao: modulates binding between human RGS16 and Galphao. O15492+P09471. bead-based flow cytometry RGS16-Galphao binding, fluorescence; actives lie on both sides. binding response (% of control), % at 10 µM. 220,000 compounds, 0.38% hits. AID 1441;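 note: Galphao activated by GDP with aluminum fluoride before binding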
Target sequence (O15492 whole entry, looked up): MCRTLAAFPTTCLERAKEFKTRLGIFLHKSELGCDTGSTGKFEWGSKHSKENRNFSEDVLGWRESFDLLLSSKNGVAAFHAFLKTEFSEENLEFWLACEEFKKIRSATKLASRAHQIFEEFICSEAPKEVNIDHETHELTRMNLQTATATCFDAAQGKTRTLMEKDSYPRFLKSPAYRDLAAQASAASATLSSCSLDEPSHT
Target sequence (P09471 whole entry, looked up): as the sequence (P09471 whole entry, looked up) above
RGS4-Gao reg: modulates binding of RGS4 to human Galphao; P09471; Multiplexed bead flow cytometry; actives lie on both sides; binding response (% of control), % at 10 µM; 220,000 compounds, 0.33% hits; AID 1415; in the data active = binding response below about 49% or above about 150%; inactive = in between;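 note: fluorescent Galphao activated with aluminum fluoride binding bead-coupled RGS4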
RGS4-Gao HTS: RGS4-Galphao interaction regulator (human) | shares compounds with RGS16-Gao | multiplexed bead flow cytometry, RGS–Galpha-o binding | RGS4–Galpha-o binding response, % at 10 µM | 1,600 compounds, 99% hits | AID 1504;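 note: fluorescently labeled Galpha-o bound to GDP with aluminium fluoride binding biotinylated RGS beads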
Biotin-avidin: biotin-avidin bead binding disruption counter-screen. streptavidin beads, fluorescein-biotin binding, flow cytometry. 1,700 tested, under 10 active. shares compounds with RGS16-Gao. inhibition, % at 10 µM;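 active = inhibition above 50%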;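 note: median green fluorescence of gated singlet beads compared with DMSO control wells; 0% = DMSO wells and 100% = complete loss of bead fluorescence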
RGS8-Gao single: RGS8-Galphao interaction regulation, single point confirmation; binding response (% of control), % at 10 µM; AID 1836; shares compounds with RGS16-Gao; 1,700 compounds, 3% hits; bead-based flow cytometry RGS8-Galphao binding, fluorescence; actives lie on both sides; in the data active = binding response below about 72% or above about 130%; inactive = in between;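 note: Galphao activated as GDP AlF4 complex before binding bead RGS8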
RGS7-Gao single: confirmation of regulators of human RGS7-Galphao interaction. shares compounds with RGS16-Gao. bead-based flow cytometry RGS7-Galphao binding; actives lie on both sides. response (percent of control binding), % at 10 µM. 1,700 compounds, 7.8% hits. AID 1837; in the data active = response below about 75% or above about 130%; inactive = in between;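 note: fluorescent Galphao activated with GDP and aluminum fluoride binding bead-coupled RGS7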
RGS16-Gao conf: RGS16-Galphao interaction regulation, single point confirmation; response (% of control binding), % at 10 µM; bead-based flow cytometry, RGS16-Galphao binding; actives lie on both sides; 1,700 compounds, 4% hits; shares compounds with RGS16-Gao; in the data active = response below about 74% or above about 130%; inactive = in between;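 note: Galphao activated as the GDP aluminium fluoride complex binding bead-coupled RGS16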
RGS4-Gao single: confirmation of regulators of human RGS4-Galphao interaction; shares compounds with RGS16-Gao; RGS4-Galphao binding, multiplexed bead flow cytometry; actives lie on both sides; 1,700 compounds, 4% hits; binding response (% of control), % at 10 µM; in the data active = binding response below about 74% or above about 130%; inactive = in between
RGS19-Gao single: RGS19-Galphao interaction regulation, single point confirmation; shares compounds with RGS16-Gao; bead-based flow cytometry RGS19-Galphao binding; actives lie on both sides; response (percent of control binding), % at 10 µM; 1,700 compounds, 5% hits; AID 1841; in the data active = response below about 50% or above about 160%; inactive = in between;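 note: 100% = no compound control and 0% = blank background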
Active calls of the source: *; i = inactive; ? = inconclusive; . = not tested or not shown; [ ] = dose if it differs, or a comment. Unless noted, the rule behind the calls is not given here.

SMILES	RGS7-Gao reg	GSH fluor	RGS8-Gao reg	Avidin bead fluor	RGS16-Gao	RGS4-Gao reg	RGS4-Gao HTS	Biotin-avidin	RGS8-Gao single	RGS7-Gao single	RGS16-Gao conf	RGS4-Gao single	RGS19-Gao single
O=C(CCCNS(=O)(=O)c1ccc(Cl)c(Cl)c1)NCCc1ccccn1	157*[activator]	13	143*[activator]	12	145	145	145*	0	98	101	100	97	98
Fc1ccccc1N1CC(c2ccccc2)C(c2cccs2)=N1 (stereo not drawn)	15*	34	9.2*	-1	-9	21*	.	0	98	96	93	96	70
Cc1cc(=O)nc2c3ccccc3n(C(C)C(=O)NCCC(C)C)n12 (stereo not drawn)	?	.	98	4	94	94	.	.	.	.	.	.	.
CC1=C(C(N)=O)C(c2cccs2)n2nc(-c3cccc(C)c3)nc2N1 (stereo not drawn)	31*	17	34*	8	26	34*	.	1	100	101	98	98	92
O=C(NCCc1ccccc1)c1ccccc1NC(=O)C1CCCCC1C(=O)O (stereo not drawn)	88	18	96	11	99	91	.	.	.	.	.	.	.
O=C(c1ccc(=O)[nH]c1)N(Cc1cccs1)C1(C(=O)NC2CCCC2)CCCCC1	108	10	141*[activator]	4	259*[activator]	116	116*	-1	104	105	105	103	101
CC[n+]1c(/C=C/C=C/N(C(C)=O)c2ccccc2)sc2ccccc21	149	25	98	.	150	14*	.	-3	117	243*[activator]	153*[activator]	163*[activator]	278*[activator]
C=CCN(C(=O)Nc1ccc(F)cc1)C1CC(=O)N(c2ccc(OC)cc2)C1=O (stereo not drawn)	125	8	158*[activator]	6	350	134	134*	0	98	103	101	105	104
CC1(C)CC(C2N3CC4(C)CN2CC(C)(C3)C4=O)CCO1 (stereo not drawn)	119	22	147*[activator]	12	278	115	115*	0	101	103	104	103	94
COc1ccc(C(=O)Cc2ccc(OC)c(OC)c2)cc1	.	37	.	.	.	.	.	-1	101	99	104	101	107
CCn1c(=O)cc(N2CCOCC2)[nH]c1=O	101	12	99	11	100	99	.	.	.	.	.	.	.
Cc1cc(C)n2nc(C(=O)N3CCCC(CNS(=O)(=O)c4cccs4)C3)cc2n1 (stereo not drawn)	98	22	104	7	100	100	.	.	.	.	.	.	.
COc1ccc(C[C@@H]2CN3C(=NC[C@@H]3C)N2CCNC(=O)c2ccc(C)c(Br)c2)cc1	100	21	99	6	94	97	.	.	.	.	.	.	.
Cc1ccc2cc(C)c(Sc3nnnn3-c3ccccc3)nc2c1	106	4	119	17	191*[activator]	112	112*	-1	109	111	114	108	126
Nc1ccc(N2CCN(C(=O)c3cccs3)CC2)cc1	85	46	92	3	85	83	.	.	.	.	.	.	.
Cc1ccc2c(c1)NC(=O)C(CC(=O)NCc1ccc(F)cc1)O2 (stereo not drawn)	104	21	102	8	102	101	.	.	.	.	.	.	.
COc1ccc(/C=N/NC(=O)c2cccc(Br)c2)cc1COc1ccccn1	?	.	100	4	99	102	.	.	.	.	.	.	.
O/N=C/c1ccc(OCc2ccccc2)c(Br)c1	82	9	74	7	3.0*	84	84*	-2	101	104	100	103	106
COc1ccc(NC(=S)Nc2cccc(Cl)c2)cc1OC	100	11	100	20	98	96	.	.	.	.	.	.	.
Oc1[nH]c(N=C2N=c3ccccc3=N2)c2ccccc12	?	.	57*	1	33	35*	.	-1	102	98	97	101	60
NS(=O)(=O)c1ccc(CCNC(=O)C2CCC(Cn3c(=S)[nH]c4ccccc4c3=O)CC2)cc1 (stereo not drawn)	17*	14	13*	2	11*	22*	.	1	103	105	105	103	101
O=C(CN1CCN(Cc2ccc(Cl)cc2)C1=O)NCCCN1CCOCC1	8.9*	19	14*	-1	13*	18*	.	2	100	100	101	102	100
Nc1cccnc1Sc1ccc([N+](=O)[O-])cn1	5.8*	8	5.6*	-2	-30	4.3*	.	-2	91	131*[activator]	94	105	95
CCN1CCCC1CNC(=O)CCc1nc(-c2ccc(C)cc2)no1 (stereo not drawn)	101	19	101	35	103	103	.	.	.	.	.	.	.
Cc1cccc2sc(NC(=O)C3CCCO3)nc12 (stereo not drawn)	99	25	102	33	105	101	.	.	.	.	.	.	.
Cc1ccc(CNC(=O)COC(=O)c2c(C)noc2C)cc1	142	29	132	5	142	157*[activator]	.	1	101	99	100	100	93
Cn1c(=O)c2c(nc(SCCN3CCOCC3)n2Cc2ccc(F)cc2)n(C)c1=O	133	27	158*[activator]	5	i	139	139*	0	103	106	106	101	112
OCC(O)C(O)C(O)C(O)c1nc2ccccc2[nH]1 (stereo not drawn)	?	12	96	11	95	97	.	.	.	.	.	.	.
O=C(CCl)Nc1cc(S(=O)(=O)N2CCOCC2)ccc1N1CCOCC1	?	12	96	11	96	96	.	.	.	.	.	.	.
Oc1ccc(C=Nc2cccc3ncccc23)c(O)c1	97	23	102	15	101	99	.	.	.	.	.	.	.
